Test results as given in PubChem BioAssay.
Records with an inconclusive call do not appear. Calls of active or inactive are those of the source.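 Rule for the calls, unless noted: active = GFP response, as percent of the DMSO control, above the screen-wide mean plus 3 SD, about 139; inconclusive = no response measured because the compound's own fluorescence interfered; inactive = the rest.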

What was measured:
[1] = yeast TOR pathway RPL19A-GFP modulators, primary screen, cell-based, S. cerevisiae, multiplex flow cytometry (AID 1862; in the data active = percent of DMSO control GFP below about 86%;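 note: lower values mimic rapamycin by blocking the RPL19A rise seen in DMSO cells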); settings: S. cerevisiae RPL19A-GFP strain, flow cytometry fluorescence, 3 h; at 10 µM; stronger effect = lower value
[2] = modulators of MEP2-GFP levels in yeast, primary screen, S. cerevisiae, multiplex flow cytometry (AID 1867);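 note: median GFP channel fluorescence of barcode-gated MEP2-GFP cells measured by flow cytometry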; settings: S. cerevisiae MEP2-GFP strain, 3 h, at 10 µM, stronger effect = higher value, 100% means same as DMSO wells
[3] = modulators of CIT2-GFP expression in yeast, primary screen, S. cerevisiae, GFP fusion, multiplex flow cytometry (AID 1870;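 active = percent response above a set limit, the screen-wide mean plus 3 SD, cut at about 130% in these data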;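 note: barcoded CIT2-GFP strain pooled with four other GFP strains with rapamycin as positive control; median GFP fluorescence per well over plate mean of DMSO wells so 100% = DMSO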); settings: 3 h, at 10 µM, stronger effect = higher value
[4] = modulators of LAP4-GFP expression in yeast, primary screen, S. cerevisiae, multiplex flow cytometry (AID 1873;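 active = GFP signal, as percent of the solvent control, above the screen mean plus 3 SD, about 149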); settings: 3 h, at 10 µM, stronger effect = higher value
[5] = modulators of AGP1-GFP expression in yeast TOR pathway, primary screen, cell-based, multiplex flow cytometry, S. cerevisiae (AID 1887;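 active = GFP signal above the screen-wide mean plus 3 SD, that is over about 124.5% of the solvent control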;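 note: AGP1-GFP fusion strain of S. cerevisiae within a five-strain barcoded multiplex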); settings: 3 h, at 10 µM, stronger effect = higher value
[6] = inhibitors of CD8+ T cell-vesicle binding, pilot screen, LFA-1/ICAM-1 modulator project, MLPCN validation set, flow cytometry (AID 2523;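 active = response below a set limit, under 55% cells CD8-positive and vesicle-bound, and CD8 cells' 90th-percentile brightness under 279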;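 for vesicle binding response: mean PE anti-B7-1 fluorescence of CD8+ cells relative to row control; 100% = QL9-loaded vesicles with DMSO vehicle in the same plate row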); settings: 2C mouse CD8+ T cells, at 7 µM, stronger effect = lower value; double positive events: measured here: CD8+/vesicle+ event percentage
[7] = biological target: Integrin beta-1 (Homo sapiens) + Integrin alpha-4 (Homo sapiens) (UniProt P13612+P05556); assay: inhibition of HUTS-21 binding to VLA-4, pilot screen, VLA-4 allosteric modulator project, U937 cells, HUTS-21 mAb, flow cytometry, validation set (AID 2674;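 active = inhibition above 50%, about 3 SD of the validation set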;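 note: antibody binding induced by the VLA-4 ligand LDV present at three times its Kd; 0% = LDV ligand with antibody and no compound and 100% = antibody without LDV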); settings: HUTS-21 LIBS mAb binding, at 6.7 µM, stronger effect = higher value, binding induced by LDV ligand
Integrin beta-1 (Homo sapiens) + Integrin alpha-4 (Homo sapiens), sequence (P05556 whole entry, looked up): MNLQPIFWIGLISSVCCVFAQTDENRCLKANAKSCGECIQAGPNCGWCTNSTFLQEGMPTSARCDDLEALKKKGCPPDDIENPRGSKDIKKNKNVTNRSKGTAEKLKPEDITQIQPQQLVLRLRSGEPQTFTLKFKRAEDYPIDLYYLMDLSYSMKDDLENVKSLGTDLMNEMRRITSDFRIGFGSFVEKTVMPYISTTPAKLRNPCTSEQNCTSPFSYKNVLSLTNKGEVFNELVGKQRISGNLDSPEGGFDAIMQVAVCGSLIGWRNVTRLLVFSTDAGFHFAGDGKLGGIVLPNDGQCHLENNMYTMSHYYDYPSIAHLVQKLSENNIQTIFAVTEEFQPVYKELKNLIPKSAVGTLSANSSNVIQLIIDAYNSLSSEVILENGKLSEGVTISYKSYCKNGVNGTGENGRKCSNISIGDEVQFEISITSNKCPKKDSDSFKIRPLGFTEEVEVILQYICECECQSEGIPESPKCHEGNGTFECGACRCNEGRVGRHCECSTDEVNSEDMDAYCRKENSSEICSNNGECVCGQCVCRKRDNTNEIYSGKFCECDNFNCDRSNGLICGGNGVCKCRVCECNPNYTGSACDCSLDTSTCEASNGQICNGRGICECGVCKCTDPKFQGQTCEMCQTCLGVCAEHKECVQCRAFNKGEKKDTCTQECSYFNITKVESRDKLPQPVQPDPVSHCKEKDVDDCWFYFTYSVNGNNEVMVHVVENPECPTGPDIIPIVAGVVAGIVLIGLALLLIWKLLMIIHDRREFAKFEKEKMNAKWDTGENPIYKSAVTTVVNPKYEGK
Integrin beta-1 (Homo sapiens) + Integrin alpha-4 (Homo sapiens), sequence (P13612 whole entry, looked up): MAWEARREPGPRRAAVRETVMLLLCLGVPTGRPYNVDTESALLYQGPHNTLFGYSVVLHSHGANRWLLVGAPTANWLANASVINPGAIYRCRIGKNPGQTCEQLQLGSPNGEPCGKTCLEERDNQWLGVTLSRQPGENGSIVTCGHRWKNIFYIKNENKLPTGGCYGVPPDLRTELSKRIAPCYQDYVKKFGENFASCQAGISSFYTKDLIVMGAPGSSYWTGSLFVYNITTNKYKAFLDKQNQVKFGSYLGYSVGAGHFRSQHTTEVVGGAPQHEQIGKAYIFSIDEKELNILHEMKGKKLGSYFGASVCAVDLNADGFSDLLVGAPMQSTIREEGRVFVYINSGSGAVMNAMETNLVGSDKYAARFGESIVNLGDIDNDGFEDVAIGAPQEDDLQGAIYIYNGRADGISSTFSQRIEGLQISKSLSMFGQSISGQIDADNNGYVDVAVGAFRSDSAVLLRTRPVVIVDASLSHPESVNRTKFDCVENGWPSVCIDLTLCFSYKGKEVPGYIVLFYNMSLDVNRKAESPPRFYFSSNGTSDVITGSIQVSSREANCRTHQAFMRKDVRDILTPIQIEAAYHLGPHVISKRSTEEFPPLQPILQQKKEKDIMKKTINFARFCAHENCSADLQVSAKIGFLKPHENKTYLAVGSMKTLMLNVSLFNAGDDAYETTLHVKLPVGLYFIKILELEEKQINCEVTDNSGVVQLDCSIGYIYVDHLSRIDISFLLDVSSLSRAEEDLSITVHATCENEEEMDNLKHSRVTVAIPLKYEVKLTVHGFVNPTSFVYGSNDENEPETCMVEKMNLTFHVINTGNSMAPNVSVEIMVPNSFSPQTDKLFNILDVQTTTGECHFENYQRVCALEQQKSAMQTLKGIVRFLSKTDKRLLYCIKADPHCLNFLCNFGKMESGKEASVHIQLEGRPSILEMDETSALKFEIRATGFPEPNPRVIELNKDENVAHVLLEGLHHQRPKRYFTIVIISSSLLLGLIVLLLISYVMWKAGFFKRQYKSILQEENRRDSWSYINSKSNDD

[8] = superoxide lowering in aged yeast cells, pilot screen, validation compound set (AID 2706;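 active = superoxide response below 65% of plate, a cut near 3 SD across the whole screen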;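 note: yeast exposed to compound for one week at 30 degrees C before staining; 100% = mean of all compound wells on the same plate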); settings: S. cerevisiae aging, superoxide DHE fluorescence; at 10 µM; stronger effect = lower value
[9] = biological target: Beta-adrenergic receptor kinase 1 (Homo sapiens) (UniProt P25098); assay: GRK2 binders displacing RNA aptamer, biochemical, validation, human GRK2, bead flow cytometry (AID 488806;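 active = aptamer binding inhibition above 30%, about 3 SD of noise from non-fluorescent compounds; inactive = inhibition at or below 30%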); settings: bead-bound GRK2, FAM-aptamer displacement, at 10 µM, stronger effect = higher value
Beta-adrenergic receptor kinase 1 (Homo sapiens), sequence (P25098 whole entry, looked up): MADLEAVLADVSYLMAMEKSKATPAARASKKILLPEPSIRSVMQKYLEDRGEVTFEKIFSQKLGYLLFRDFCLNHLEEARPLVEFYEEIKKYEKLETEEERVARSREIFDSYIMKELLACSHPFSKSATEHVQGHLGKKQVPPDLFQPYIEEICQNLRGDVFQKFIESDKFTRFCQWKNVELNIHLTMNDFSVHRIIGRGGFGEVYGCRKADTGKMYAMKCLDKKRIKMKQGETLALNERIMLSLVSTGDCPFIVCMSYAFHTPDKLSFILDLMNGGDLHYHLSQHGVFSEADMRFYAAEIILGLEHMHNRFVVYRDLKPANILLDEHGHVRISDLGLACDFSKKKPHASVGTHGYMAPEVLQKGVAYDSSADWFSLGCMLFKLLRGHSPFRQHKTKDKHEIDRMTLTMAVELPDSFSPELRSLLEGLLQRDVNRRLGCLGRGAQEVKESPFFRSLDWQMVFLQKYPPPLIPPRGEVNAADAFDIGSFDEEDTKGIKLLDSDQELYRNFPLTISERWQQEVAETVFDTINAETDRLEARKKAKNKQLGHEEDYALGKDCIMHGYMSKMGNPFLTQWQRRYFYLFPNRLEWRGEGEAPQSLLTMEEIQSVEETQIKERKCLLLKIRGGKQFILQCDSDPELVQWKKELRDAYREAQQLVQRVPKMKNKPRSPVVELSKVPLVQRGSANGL

[10] = biological target: Beta-2 adrenergic receptor (Homo sapiens) (UniProt P07550); assay: beta2AR agonists driving receptor internalization, pilot screen, cell-based, FAP fluorogen, flow cytometry, validation set (AID 504459;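 active = percent response above 42, roughly 3 SD of non-fluorescent test compounds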;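 note: agonist-driven loss of surface beta2AR via internalization measured by FAP dye flow cytometry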); settings: Am2.2-beta2AR cells, FAP surface receptor flow cytometry; at 10 µM; stronger effect = higher value
Beta-2 adrenergic receptor (Homo sapiens), sequence (P07550 whole entry, looked up): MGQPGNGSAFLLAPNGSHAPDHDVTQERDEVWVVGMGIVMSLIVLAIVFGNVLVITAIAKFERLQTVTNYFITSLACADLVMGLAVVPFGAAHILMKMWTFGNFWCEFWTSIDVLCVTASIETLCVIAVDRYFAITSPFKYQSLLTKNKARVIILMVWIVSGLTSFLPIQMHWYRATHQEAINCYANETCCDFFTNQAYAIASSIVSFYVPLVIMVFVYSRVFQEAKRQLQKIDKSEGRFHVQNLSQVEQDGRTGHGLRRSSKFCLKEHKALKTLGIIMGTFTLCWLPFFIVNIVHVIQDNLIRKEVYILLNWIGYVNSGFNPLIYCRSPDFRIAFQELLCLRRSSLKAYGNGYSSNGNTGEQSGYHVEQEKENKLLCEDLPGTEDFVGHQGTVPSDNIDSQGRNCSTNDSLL

[11] = biological target: AP-2 complex subunit beta (Homo sapiens) (UniProt P63010); assay: inhibitors of arrestin peptide binding to AP2, pilot screen, biochemical, validation set, GST-AP2 beads, flow cytometry (AID 504541;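 active = inhibition above 54%, about 3 SD of non-fluorescent compounds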;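 note: AP2 carries R879A mutation and is captured from E. coli lysate; bead-bound FITC arrestin peptide fluorescence measuring arrestin peptide binding to AP2; 0% = DMSO wells and 100% = excess unlabeled arrestin peptide control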); settings: FITC arrestin peptide, at 10 µM, stronger effect = higher value, AP2 beta2 appendage fragment, R879A mutant
AP-2 complex subunit beta (Homo sapiens), sequence (P63010 whole entry, looked up, the tested form may be a part, one chain of several): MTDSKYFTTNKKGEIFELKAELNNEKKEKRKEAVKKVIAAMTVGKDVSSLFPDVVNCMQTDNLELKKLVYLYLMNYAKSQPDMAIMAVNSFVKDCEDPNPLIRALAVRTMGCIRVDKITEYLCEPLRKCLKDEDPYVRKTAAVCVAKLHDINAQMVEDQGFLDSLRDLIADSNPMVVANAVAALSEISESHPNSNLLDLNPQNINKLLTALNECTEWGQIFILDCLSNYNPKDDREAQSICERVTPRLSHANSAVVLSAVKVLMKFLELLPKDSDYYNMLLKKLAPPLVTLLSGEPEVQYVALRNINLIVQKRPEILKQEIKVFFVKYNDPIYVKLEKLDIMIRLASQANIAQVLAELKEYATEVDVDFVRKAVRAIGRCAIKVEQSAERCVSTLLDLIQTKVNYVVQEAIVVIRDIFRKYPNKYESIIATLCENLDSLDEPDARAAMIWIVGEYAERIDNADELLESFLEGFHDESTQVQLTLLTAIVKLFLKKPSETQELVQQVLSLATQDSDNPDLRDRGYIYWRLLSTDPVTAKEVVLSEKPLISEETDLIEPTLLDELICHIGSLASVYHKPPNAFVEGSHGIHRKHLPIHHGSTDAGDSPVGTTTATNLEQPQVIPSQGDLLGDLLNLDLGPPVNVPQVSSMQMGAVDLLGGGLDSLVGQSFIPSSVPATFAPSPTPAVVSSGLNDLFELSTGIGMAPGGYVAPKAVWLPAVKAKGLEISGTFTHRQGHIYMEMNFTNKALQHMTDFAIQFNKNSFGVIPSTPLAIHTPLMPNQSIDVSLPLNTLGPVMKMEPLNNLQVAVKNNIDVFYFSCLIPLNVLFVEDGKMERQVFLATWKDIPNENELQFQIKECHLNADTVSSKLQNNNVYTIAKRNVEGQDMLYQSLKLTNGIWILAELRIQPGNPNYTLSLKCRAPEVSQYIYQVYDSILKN

[12] = yeast V-ATPase proton transport modulators, S. cerevisiae, pHLuorin, HTS validation (AID 504600; in the data active = response above about 15%;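 note: plate controls were DMSO for no effect and reference compound for full effect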); settings: S. cerevisiae pHLuorin cytosolic pH, at 10 µM, stronger effect = higher value
[13] = tested on: anti-desmoglein-3 scFv antibody binding to human DSG3; assay: inhibitors of anti-DSG3 scFv binding to DSG3, pilot screen, biochemical, validation compound set, bead-based, flow cytometry (AID 588368;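 active = binding below the plate cutoff, the plate median minus 3 SD, with a reading above zero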;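 note: signal is the median channel fluorescence of bead-bound GFP antibody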); settings: Protein G beads, DSG3-Fc, scFv-GFP binding, at 10 µM, stronger effect = lower value
[14] = inhibitors of fungal efflux pumps CDR1, CDR2, MDR1, pilot screen, validation compound set, multiplex, phenotypic (AID 588506;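 active = efflux inhibition above 0.42, the validation set average plus 4 SD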;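 note: Nile Red retained in cells so higher fluorescence means more efflux inhibition; 0 = negative control wells and 1 = enniatin B 25 µM full block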); settings: S. cerevisiae pump-expressing triplex, Nile Red efflux flow cytometry; at 10 µM; stronger effect = higher value; the pumps come from Candida albicans
[15] = biological target: ATP-binding cassette sub-family B member 6 (Homo sapiens) (UniProt Q9NP58); assay: ABCB6 transporter inhibitors, pilot screen, K562-ABCB6 cells, flow cytometry, validation set (AID 588550;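 active = inhibition above the screen-wide mean plus 3 SD, about 51%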;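 note: 0% = DMSO wells and 100% = benzethonium chloride 70 µM positive control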); settings: K562-ABCB6 porphyrin accumulation, 1 h, at 10 µM, stronger effect = higher value
ATP-binding cassette sub-family B member 6 (Homo sapiens), sequence (Q9NP58 whole entry, looked up): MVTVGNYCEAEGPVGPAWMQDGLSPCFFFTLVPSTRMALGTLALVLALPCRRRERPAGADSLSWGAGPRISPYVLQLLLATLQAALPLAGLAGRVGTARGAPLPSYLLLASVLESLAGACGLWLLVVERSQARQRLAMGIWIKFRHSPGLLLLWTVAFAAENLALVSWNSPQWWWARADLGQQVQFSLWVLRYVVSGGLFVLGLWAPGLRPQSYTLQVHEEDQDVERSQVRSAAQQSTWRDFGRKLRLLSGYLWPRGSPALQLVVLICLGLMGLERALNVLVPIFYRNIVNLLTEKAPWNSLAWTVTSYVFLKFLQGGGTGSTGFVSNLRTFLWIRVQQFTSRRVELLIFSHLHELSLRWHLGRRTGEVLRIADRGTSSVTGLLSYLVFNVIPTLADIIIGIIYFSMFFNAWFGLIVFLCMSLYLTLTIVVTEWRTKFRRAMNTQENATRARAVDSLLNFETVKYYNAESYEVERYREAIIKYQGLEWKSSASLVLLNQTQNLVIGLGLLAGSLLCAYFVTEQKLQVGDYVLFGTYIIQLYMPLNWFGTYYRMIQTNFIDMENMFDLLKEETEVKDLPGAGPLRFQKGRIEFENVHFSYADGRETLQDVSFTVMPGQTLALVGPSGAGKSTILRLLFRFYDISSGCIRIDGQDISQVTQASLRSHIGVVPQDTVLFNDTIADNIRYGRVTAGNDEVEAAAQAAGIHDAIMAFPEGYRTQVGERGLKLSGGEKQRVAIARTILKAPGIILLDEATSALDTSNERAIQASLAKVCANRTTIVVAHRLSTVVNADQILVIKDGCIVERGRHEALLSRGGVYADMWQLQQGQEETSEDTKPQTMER

[16] = promoters of myeloid differentiation in arrested cells, primary screen, cell-based, GFP/MAC1 double positive, flow cytometry, validation set (AID 588685;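 active = differentiation response of at least 50%, scaled between solvent and reference control, from cells with both markers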;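 note: compound exposure lasts four days before antibody staining and flow analysis; 0% = DMSO wells and 100% = 5 µM fulvestrant positive control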); settings: ER-HoxA9 marrow cells, stronger effect = higher value, normalized: vehicle 0, fulvestrant 100

CC(=O)N1CCn2c3c(c4cc(C)ccc42)CCCC31 (stereo not given)
inactive: percent of DMSO control GFP [1] 99.7% | GFP response vs DMSO [2] 102% | percent response of DMSO control [3] 98.3% | GFP response vs DMSO [4] 123% | GFP response, % of DMSO [5] 111% | vesicle binding response [6] 208% | inhibition [7] 0.59% | superoxide response (% of plate) [8] 122% | aptamer binding inhibition [9] 0% | response [10] 14.2% | response [12] 4.65% | binding (% of control) [13] 110% | efflux inhibition (fraction of control) [14] 0.38 | inhibition [15] -1% | differentiation response [16] -4%
active: inhibition [11] 61.1%
62%: double positive events [6]

Cc1cccc(Oc2coc3cc(OC(=O)c4cncc(Br)c4)ccc3c2=O)c1
64.8%: double positive events [6]
active: inhibition [15] 103%
inactive: percent of DMSO control GFP [1] 98% | GFP response vs DMSO [2] 111% | percent response of DMSO control [3] 95.8% | GFP response vs DMSO [4] 126% | GFP response, % of DMSO [5] 100% | vesicle binding response [6] 224% | inhibition [7] -4.52% | superoxide response (% of plate) [8] 78.9% | aptamer binding inhibition [9] 1% | response [10] 9.93% | inhibition [11] -11.9% | response [12] 1.76% | binding (% of control) [13] 99.1% | efflux inhibition (fraction of control) [14] 0.33 | differentiation response [16] 10.4%

C=CCC1(Cl)C(=O)C(Cl)=C(N2CCOCC2)C1(OC)OC (stereo not given)
59.1%: double positive events [6]
inactive: percent of DMSO control GFP [1] 101% | GFP response vs DMSO [2] 94.1% | percent response of DMSO control [3] 108% | GFP response vs DMSO [4] 99.1% | GFP response, % of DMSO [5] 95.2% | vesicle binding response [6] 167% | inhibition [7] -4.52% | superoxide response (% of plate) [8] 102% | aptamer binding inhibition [9] 2% | response [10] -2.88% | inhibition [11] -0.19% | response [12] -0.35% | binding (% of control) [13] 98.9% | efflux inhibition (fraction of control) [14] -0.21 | inhibition [15] 8% | differentiation response [16] -4%

CCc1cc2c(=O)c(-c3nc(C)cs3)c(CCCC(=O)O)oc2cc1O
inactive: percent of DMSO control GFP [1] 103% | GFP response vs DMSO [2] 108% | percent response of DMSO control [3] 102% | GFP response vs DMSO [4] 98% | GFP response, % of DMSO [5] 100% | inhibition [7] 1.62% | superoxide response (% of plate) [8] 105% | aptamer binding inhibition [9] 2% | response [10] -4.49% | inhibition [11] -6.82% | response [12] -0.76% | binding (% of control) [13] 114% | efflux inhibition (fraction of control) [14] -0.2 | inhibition [15] -3% | differentiation response [16] 2.2%
54.4%: double positive events [6]
active: vesicle binding response [6] 39.1%

CC(C)Oc1cccc(C(=O)N2CCCC2)c1
inactive: percent of DMSO control GFP [1] 102% | GFP response vs DMSO [2] 106% | percent response of DMSO control [3] 94.2% | GFP response vs DMSO [4] 99.9% | GFP response, % of DMSO [5] 100% | vesicle binding response [6] 221% | inhibition [7] -4.6% | superoxide response (% of plate) [8] 101% | aptamer binding inhibition [9] 0% | response [10] -9.83% | inhibition [11] -4.57% | response [12] 1.82% | binding (% of control) [13] 93.2% | efflux inhibition (fraction of control) [14] 0.14 | inhibition [15] -4% | differentiation response [16] 9.04%
64.7%: double positive events [6]

COc1cc(C(=O)N/C(=C\c2cn(C)c3ccccc23)C(=O)NCCCO)cc(OC)c1OC
inactive: percent of DMSO control GFP [1] 102% | GFP response vs DMSO [2] 94.1% | percent response of DMSO control [3] 107% | GFP response vs DMSO [4] 75.2% | GFP response, % of DMSO [5] 88% | vesicle binding response [6] 215% | inhibition [7] 11.9% | superoxide response (% of plate) [8] 99.7% | aptamer binding inhibition [9] 2% | response [10] 5% | inhibition [11] -0.03% | response [12] 11.1% | binding (% of control) [13] 100% | efflux inhibition (fraction of control) [14] 0.3 | inhibition [15] 7% | differentiation response [16] -15.2%
56.3%: double positive events [6]

Cn1c(=O)[nH]c(=O)c2c1nc(NCc1ccco1)n2CCCc1ccccc1
inactive: percent of DMSO control GFP [1] 101% | GFP response vs DMSO [2] 101% | percent response of DMSO control [3] 100% | GFP response vs DMSO [4] 90.1% | GFP response, % of DMSO [5] 105% | vesicle binding response [6] 36.6% | inhibition [7] -2.53% | superoxide response (% of plate) [8] 103% | aptamer binding inhibition [9] 5% | response [10] -5.62% | inhibition [11] 9.94% | response [12] 0.19% | binding (% of control) [13] 97.2% | efflux inhibition (fraction of control) [14] -0.07 | inhibition [15] -1% | differentiation response [16] -3.67%
62.6%: double positive events [6]

COCCOC(=O)C1=C(N)OC2=C(C(=O)CCC2)C1c1cccnc1 (stereo not given)
inactive: percent of DMSO control GFP [1] 105% | GFP response vs DMSO [2] 105% | percent response of DMSO control [3] 100% | GFP response vs DMSO [4] 89.4% | GFP response, % of DMSO [5] 101% | vesicle binding response [6] 89.9% | inhibition [7] -5.64% | superoxide response (% of plate) [8] 99.2% | aptamer binding inhibition [9] 2% | response [10] -2.38% | inhibition [11] 4.01% | response [12] 0.7% | binding (% of control) [13] 99.3% | efflux inhibition (fraction of control) [14] -0.1 | inhibition [15] -4% | differentiation response [16] 7.09%
59.9%: double positive events [6]

O=C(Nc1ccc(C(=O)NC2CCCCC2)cc1)c1cccnc1
57.6%: double positive events [6]
inactive: percent of DMSO control GFP [1] 99.5% | GFP response vs DMSO [2] 101% | percent response of DMSO control [3] 107% | GFP response vs DMSO [4] 119% | GFP response, % of DMSO [5] 105% | vesicle binding response [6] 232% | inhibition [7] -0.43% | superoxide response (% of plate) [8] 113% | aptamer binding inhibition [9] 1% | response [10] -3.04% | inhibition [11] -15.9% | response [12] 1.36% | binding (% of control) [13] 95.1% | efflux inhibition (fraction of control) [14] -0.17 | inhibition [15] 13% | differentiation response [16] -4%

Nc1c(C(=O)c2ccccc2)oc2ccccc12
66%: double positive events [6]
inactive: percent of DMSO control GFP [1] 101% | GFP response vs DMSO [2] 96.2% | percent response of DMSO control [3] 100% | GFP response vs DMSO [4] 93.3% | GFP response, % of DMSO [5] 74.2% | vesicle binding response [6] 198% | inhibition [7] -2.53% | superoxide response (% of plate) [8] 89.5% | aptamer binding inhibition [9] -1% | response [10] -9.17% | inhibition [11] -8.74% | response [12] 1.23% | binding (% of control) [13] 86.9% | efflux inhibition (fraction of control) [14] -0.32 | inhibition [15] -18% | differentiation response [16] 24.7%
